The term AC50 denotes the midpoint of the concentration-response curve, whichever way the signal moves.

The target in assay [1] is Estrogen receptor (Homo sapiens) (UniProt P03372). The assay can be described thus: OT_ER_ERaERa_1440: Odyssey Thera (OT) 24-hour HEK293T Protein-Complementation Assay for Estrogen Receptor-alpha/-alpha Homodimer (AID 2283349).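 Note: hits raise fluorescence above DMSO for agonists and antagonists alike.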 In short, it runs like this:
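Readout is the rise in mean fluorescence from reporter fragment complementation when ERα LBD (aa 310-547) units dimerize in HEK293T cells. Measured 24 h after dosing and analysed as increase over DMSO control.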

Assay [2] has the same target. The assay is described as follows: OT_ER_ERaERa_0480: Odyssey Thera (OT) 8-hour HEK293T Protein-Complementation Assay for Estrogen Receptor-alpha/-alpha Homodimer (AID 2283351).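 Note: rise in fluorescence from reassembled reporter fragments on ERα LBD homodimer in nucleus or whole cell.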 In short, it runs like this:
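Binding reporter in which dimerisation of ERα LBD (aa 310-547) fusions reconstitutes a fluorescent reporter in HEK293T cells. Compounds incubated 8 h; mean fluorescence intensity increase versus DMSO scored.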

Assay [3] deals with T1, Estrogen receptor (Homo sapiens) + Estrogen receptor beta (Homo sapiens) (UniProt P03372+Q92731). The assay can be described thus: OT_ER_ERaERb_0480: Odyssey Thera (OT) 8-hour HEK293T Protein-Complementation Assay for Estrogen Receptor-alpha/-beta Heterodimer (AID 2283352). The gist of the method:
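Compound added to HEK293T cells carrying split-reporter-tagged ER-alpha and ER-beta LBDs, incubated 8 hours, then imaged by laser scanning cytometer. Signal rise in nucleus, or nucleus and cytoplasm, over vehicle was fitted in the positive direction.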

Assay [4] concerns the target T1, Estrogen receptor (Homo sapiens) + Estrogen receptor beta (Homo sapiens). The assay is described as follows: OT_ER_ERaERb_1440: Odyssey Thera (OT) 24-hour HEK293T Protein-Complementation Assay for Estrogen Receptor-alpha/-beta Homodimer (AID 2283356).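 Note: heteromer of ER alpha and ER beta binding domains; hits raise reporter fluorescence and both agonists and antagonists give an increase.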 In short, it runs like this: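 Stable HEK293T PCA line, ERα LBD 310-547 + ERβ LBD 263-489 fused to reporter fragments; 24 h treatment; fluorescence read by laser scanning cytometry; positive fitting direction relative to DMSO.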

In assay [5] the target is Estrogen receptor beta (Homo sapiens) (UniProt Q92731). The assay is described as follows: OT_ER_ERbERb_0480: Odyssey Thera (OT) 8-hour HEK293T Protein-Complementation Assay for Estrogen Receptor-beta/-beta Homodimer (AID 2283357).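 Note: active means signal gain over DMSO baseline.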 The gist of the method: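 Readout: increase in mean fluorescence intensity (nucleus for agonists; nucleus plus cytoplasm for antagonists) relative to DMSO, from a reporter-fragment complementation of human ER-beta LBD homodimer in HEK293T cells dosed 8 hours.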
Estrogen receptor beta (Homo sapiens), sequence (Q92731 whole entry, looked up, the tested form may be a part): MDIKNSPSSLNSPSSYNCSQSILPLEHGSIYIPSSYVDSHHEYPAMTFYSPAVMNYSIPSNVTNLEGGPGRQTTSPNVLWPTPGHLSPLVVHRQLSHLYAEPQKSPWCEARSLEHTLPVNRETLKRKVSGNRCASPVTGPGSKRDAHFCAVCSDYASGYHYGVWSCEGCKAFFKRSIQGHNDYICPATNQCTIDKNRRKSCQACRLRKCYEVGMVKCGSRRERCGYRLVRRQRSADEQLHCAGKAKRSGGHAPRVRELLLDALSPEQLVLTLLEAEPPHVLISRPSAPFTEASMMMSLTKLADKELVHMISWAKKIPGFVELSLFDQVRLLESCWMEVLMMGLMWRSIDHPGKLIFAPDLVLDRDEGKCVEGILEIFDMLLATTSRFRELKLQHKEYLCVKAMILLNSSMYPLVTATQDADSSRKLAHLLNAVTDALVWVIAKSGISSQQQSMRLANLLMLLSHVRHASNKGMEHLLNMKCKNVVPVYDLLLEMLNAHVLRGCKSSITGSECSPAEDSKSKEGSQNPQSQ

Assay [6] shares this target. The assay can be described thus: OT_ER_ERbERb_1440: Odyssey Thera (OT) 24-hour HEK293T Protein-Complementation Assay for Estrogen Receptor-beta/-beta Homodimer (AID 2283380).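 Note: scored as signal increase over DMSO baseline for both agonists and antagonists.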 The gist of the method: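 HEK293T cells stably expressing human ER-beta LBD (aa 310-547) PCA homodimer pair, dosed 24 h; formaldehyde-fixed, Draq5-stained. Readout: increase in nuclear (agonist) or nuclear plus cytoplasmic (antagonist) fluorescence intensity versus DMSO, gain-of-signal fitting.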

Assay [7] has as its target Estrogen receptor (Homo sapiens) (UniProt P03372). The assay is described as follows: OT_ERa_GFPERaERE_0480: Odyssey Thera (OT) 8-hour HeLa Transcription Induction Assay for Estrogen Receptor (AID 2283381; active = hit-call score of the fitted dose curve at least 0.9, where 1 is the maximum; inactive = score below 0.9). In short, it runs like this: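 Cells (HeLa) receive compound; after 8 h, reporter fluorescence is imaged and quantified by high-content analysis. Gain-of-signal relative to DMSO gives the endpoint.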

For assay [8] the target is unchanged. The assay can be described thus: OT_ERa_GFPERaERE_0120: Odyssey Thera (OT) 2-hour HeLa Transcription Induction Assay for Estrogen Receptor (AID 2283382). The gist of the method:
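Measures ESR1 pathway reporter gain-of-signal in HeLa cells after a 2-hour treatment, detected as fluorescent protein induction by microscopy, DMSO as baseline.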

Assay [9] deals with Retinoic acid receptor RXR-alpha (Homo sapiens) (UniProt P19793). The assay can be described thus: OT_NURR1_NURR1RXRa_0480: Odyssey Thera (OT) 8-hour HEK293T Protein Complementation Assay for Nurr1/retinoid X receptor (RXR) (AID 2283385). The gist of the method:
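Compounds are applied to HEK293T cells carrying Nurr1 and RXRα linked to reporter fragments. After 8 h, fluorescence intensity reports heterodimer formation, with DMSO as baseline.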

Assay [10] shares this target. The assay is described as follows: OT_NURR1_NURR1RXRa_1440: Odyssey Thera (OT) 24-hour HEK293T Protein Complementation Assay for Nurr1/retinoid X receptor (RXR) (AID 2283386). The gist of the method:
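Measured as fluorescence from a reconstituted split reporter, this 24 h HEK293T complementation assay scores compound-induced gain of Nurr1/RXRα association relative to DMSO.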

Assay [11] deals with Peroxisome proliferator-activated receptor gamma (Homo sapiens) (UniProt P37231). The assay can be described thus: OT_PPARg_PPARgSRC1_1440: Odyssey Thera (OT) 24-hour Protein-Complementation Assay for Peroxisome Proliferator-activated Receptor Gamma/ SRC-1 Co-activator (AID 2283388).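 Note: nuclear to cytoplasmic ratio of reconstituted Venus YFP fluorescence in fixed imaged cells.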 The gist of the method: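 Protein-fragment complementation between PPARg and coactivator SRC-1 was measured by fluorescence imaging in transiently transfected HEK293T cells after 24 h treatment. Signal was quantified as N/C ratio in the 488 nm channel, with DMSO as negative control.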
Peroxisome proliferator-activated receptor gamma (Homo sapiens), sequence (P37231 whole entry, looked up, the tested form may be a part): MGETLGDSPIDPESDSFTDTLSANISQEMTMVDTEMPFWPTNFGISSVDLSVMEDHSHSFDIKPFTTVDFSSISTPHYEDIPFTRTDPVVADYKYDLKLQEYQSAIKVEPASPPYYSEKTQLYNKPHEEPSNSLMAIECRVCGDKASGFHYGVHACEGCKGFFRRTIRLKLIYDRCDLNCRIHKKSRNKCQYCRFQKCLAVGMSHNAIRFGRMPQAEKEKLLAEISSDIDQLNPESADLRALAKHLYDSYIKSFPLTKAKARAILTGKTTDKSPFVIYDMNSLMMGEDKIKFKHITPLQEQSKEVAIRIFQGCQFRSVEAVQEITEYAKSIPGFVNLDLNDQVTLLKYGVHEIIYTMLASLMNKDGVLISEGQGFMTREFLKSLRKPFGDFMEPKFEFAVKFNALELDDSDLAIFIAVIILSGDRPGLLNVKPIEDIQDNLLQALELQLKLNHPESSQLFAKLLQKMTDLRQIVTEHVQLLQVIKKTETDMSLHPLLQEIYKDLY

Read-out in assay [12]: Fatty acid synthase (Homo sapiens) (UniProt P49327)
The assay can be described thus: LTEA_HepaRG_FASN: Life Technologies and Expression Analysis (LTEA) Assay for Fatty Acid Synthase (FASN) using HepaRG (AID 2283448; active = hit-call score of the fitted dose curve at least 0.9, where 1 is the maximum; inactive = score below 0.9). Particulars: mRNA level, 48 h; actives raise or lower the signal. In short, it runs like this: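 Transcript-level assay: HepaRG liver cells are treated for 48 h across an eight-point range topping at 100 uM, and FASN mRNA, normalized to three housekeeping genes, is compared with DMSO controls in both directions.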

Read-out in assay [13]: Cyclin D2 (CCND2), CCND2 (gene 894)
The assay is described as follows: LTEA_HepaRG_CCND2: Life Technologies and Expression Analysis (LTEA) Assay for Cyclin D2 (CCND2) using HepaRG (AID 2283449; active = hit-call score of the fitted dose curve at least 0.9, where 1 is the maximum; inactive = score below 0.9;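 note: CCND2 transcript measured by TaqMan qRT-PCR and normalised to three housekeeping genes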). Particulars: mRNA level, 48 h; actives raise or lower the signal. The gist of the method: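 Differentiated human HepaRG cells were exposed for 48 h in serum-free induction medium to eight half-log concentrations topping at 100 uM (0.5% DMSO vehicle). CCND2 mRNA was quantified by TaqMan qRT-PCR, normalised to ACTB, GAPDH and POLR2A, and fitted bidirectionally against DMSO.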

Read-out in assay [14]: Cyclin Dependent Kinase Inhibitor 1A (CDKN1A), CDKN1A (gene 1026)
The assay is described as follows: LTEA_HepaRG_CDKN1A: Life Technologies and Expression Analysis (LTEA) Assay for Cyclin Dependent Kinase Inhibitor 1A (CDKN1A) using HepaRG (AID 2283450; active = hit-call score of the fitted dose curve at least 0.9, where 1 is the maximum; inactive = score below 0.9). Particulars: mRNA level, 48 h; actives raise or lower the signal. The gist of the method: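 Read-out is CDKN1A mRNA by TaqMan qRT-PCR, normalized to three housekeeping genes and fitted in both directions against the DMSO baseline. Human HepaRG cells were treated 48 h with test chemicals up to 100 uM in half-log steps, 0.5% DMSO.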

Read-out in assay [15]: Cyclin D1 (CCND1), CCND1 (gene 595)
The assay can be described thus: LTEA_HepaRG_CCND1: Life Technologies and Expression Analysis (LTEA) Assay for Cyclin D1 (CCND1) using HepaRG (AID 2283451; active = hit-call score of the fitted dose curve at least 0.9, where 1 is the maximum; inactive = score below 0.9). The note with it: mRNA level, 48 h; actives raise or lower the signal. The gist of the method: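 HepaRG plated 48 h, medium switched to serum-free induction medium, chemicals added in duplicate (top 100 uM, half-log steps, 0.5% DMSO) for 48 h, cells lysed, RNA measured by TaqMan qRT-PCR.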

Read-out in assay [16]: catalase (CAT), CAT (gene 847)
The assay can be described thus: LTEA_HepaRG_CAT: Life Technologies and Expression Analysis (LTEA) Assay for catalase (CAT) using HepaRG (AID 2283452; active = hit-call score of the fitted dose curve at least 0.9, where 1 is the maximum; inactive = score below 0.9). The note with it: mRNA level, 48 h; actives raise or lower the signal. The gist of the method:
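Differentiated HepaRG cells in serum-free induction medium were dosed 48 h in duplicate, eight half-log concentrations from 100 uM in 0.5% DMSO. Transcript measured by TaqMan qRT-PCR, normalised to ACTB/GAPDH/POLR2A, fitted bidirectionally against DMSO.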

Read-out in assay [17]: flavin-containing dimethylaniline monooxygenases 3 (FMO3), FMO3 (gene 2328)
The assay is described as follows: LTEA_HepaRG_FMO3: Life Technologies and Expression Analysis (LTEA) Assay for flavin-containing dimethylaniline monooxygenases 3 (FMO3) using HepaRG (AID 2283453; active = hit-call score of the fitted dose curve at least 0.9, where 1 is the maximum; inactive = score below 0.9). Particulars: mRNA level, 48 h; actives raise or lower the signal. The gist of the method: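 HepaRG, 48 h exposure, 8-pt half-log series from 100 uM, 0.5% DMSO vehicle, duplicates; FMO3 transcript by Fluidigm TaqMan qRT-PCR, housekeeping-normalized; gain/loss fit vs DMSO.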

Read-out in assay [18]: Cytochrome P450 (CYP1A1), CYP1A1 (gene 1543)
The assay can be described thus: LTEA_HepaRG_CYP1A1: Life Technologies and Expression Analysis (LTEA) Assay for Cytochrome P450 (CYP1A1) using HepaRG (AID 2283454; active = hit-call score of the fitted dose curve at least 0.9, where 1 is the maximum; inactive = score below 0.9). Particulars: mRNA level, 48 h; actives raise or lower the signal. The gist of the method: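 HepaRG, 48 h post-plating switched to serum-free induction medium; 8-pt conc-response (top 100 uM, half-log, 0.5% DMSO), duplicates, 48 h. Lysis in RLT, TaqMan qRT-PCR for CYP1A1; gain or loss vs DMSO.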

Results filed as inconclusive are left out. Active and inactive are the calls of the source. Rule for the calls, unless noted: active = hit-call score of the fitted dose curve at least 0.9, where 1 is the maximum; inconclusive = response in the unintended direction; inactive = score below 0.9.

Estrogen receptor (Homo sapiens), sequence (P03372 whole entry, looked up, the tested form may be a part): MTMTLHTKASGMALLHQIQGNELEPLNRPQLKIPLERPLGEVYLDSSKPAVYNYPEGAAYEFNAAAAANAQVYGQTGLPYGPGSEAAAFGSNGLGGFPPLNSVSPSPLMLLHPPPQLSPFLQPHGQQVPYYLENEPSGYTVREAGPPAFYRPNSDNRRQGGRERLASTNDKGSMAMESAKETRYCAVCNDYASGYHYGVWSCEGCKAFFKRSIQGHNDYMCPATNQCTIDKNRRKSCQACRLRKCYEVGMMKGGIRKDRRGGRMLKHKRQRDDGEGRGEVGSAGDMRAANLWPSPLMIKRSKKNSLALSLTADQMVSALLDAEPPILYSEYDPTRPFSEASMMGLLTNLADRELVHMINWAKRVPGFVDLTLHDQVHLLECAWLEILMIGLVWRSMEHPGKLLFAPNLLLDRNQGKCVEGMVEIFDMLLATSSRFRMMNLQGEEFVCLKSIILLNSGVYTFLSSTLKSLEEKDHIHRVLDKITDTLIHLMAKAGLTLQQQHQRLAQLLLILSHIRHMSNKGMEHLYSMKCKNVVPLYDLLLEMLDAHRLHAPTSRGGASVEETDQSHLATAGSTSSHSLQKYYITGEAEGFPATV
Retinoic acid receptor RXR-alpha (Homo sapiens), sequence (P19793 whole entry, looked up, the tested form may be a part): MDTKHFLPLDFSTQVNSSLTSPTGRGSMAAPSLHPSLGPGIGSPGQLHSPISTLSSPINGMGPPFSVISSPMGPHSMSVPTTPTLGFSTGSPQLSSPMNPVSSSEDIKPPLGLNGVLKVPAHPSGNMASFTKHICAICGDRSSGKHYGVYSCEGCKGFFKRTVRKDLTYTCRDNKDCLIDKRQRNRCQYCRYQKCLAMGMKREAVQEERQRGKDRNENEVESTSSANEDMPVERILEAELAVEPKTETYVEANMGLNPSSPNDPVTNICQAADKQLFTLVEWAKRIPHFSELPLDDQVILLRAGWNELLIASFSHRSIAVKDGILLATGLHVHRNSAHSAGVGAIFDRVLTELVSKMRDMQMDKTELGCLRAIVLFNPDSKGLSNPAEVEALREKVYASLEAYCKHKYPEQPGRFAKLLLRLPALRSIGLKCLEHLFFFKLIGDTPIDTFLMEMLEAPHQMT
T1 sequence (P03372 whole entry, looked up): as the sequence (P03372 whole entry, looked up, the tested form may be a part) above
T1 sequence (Q92731 whole entry, looked up): as the sequence (Q92731 whole entry, looked up, the tested form may be a part) above
Fatty acid synthase (Homo sapiens), sequence (P49327 whole entry, looked up): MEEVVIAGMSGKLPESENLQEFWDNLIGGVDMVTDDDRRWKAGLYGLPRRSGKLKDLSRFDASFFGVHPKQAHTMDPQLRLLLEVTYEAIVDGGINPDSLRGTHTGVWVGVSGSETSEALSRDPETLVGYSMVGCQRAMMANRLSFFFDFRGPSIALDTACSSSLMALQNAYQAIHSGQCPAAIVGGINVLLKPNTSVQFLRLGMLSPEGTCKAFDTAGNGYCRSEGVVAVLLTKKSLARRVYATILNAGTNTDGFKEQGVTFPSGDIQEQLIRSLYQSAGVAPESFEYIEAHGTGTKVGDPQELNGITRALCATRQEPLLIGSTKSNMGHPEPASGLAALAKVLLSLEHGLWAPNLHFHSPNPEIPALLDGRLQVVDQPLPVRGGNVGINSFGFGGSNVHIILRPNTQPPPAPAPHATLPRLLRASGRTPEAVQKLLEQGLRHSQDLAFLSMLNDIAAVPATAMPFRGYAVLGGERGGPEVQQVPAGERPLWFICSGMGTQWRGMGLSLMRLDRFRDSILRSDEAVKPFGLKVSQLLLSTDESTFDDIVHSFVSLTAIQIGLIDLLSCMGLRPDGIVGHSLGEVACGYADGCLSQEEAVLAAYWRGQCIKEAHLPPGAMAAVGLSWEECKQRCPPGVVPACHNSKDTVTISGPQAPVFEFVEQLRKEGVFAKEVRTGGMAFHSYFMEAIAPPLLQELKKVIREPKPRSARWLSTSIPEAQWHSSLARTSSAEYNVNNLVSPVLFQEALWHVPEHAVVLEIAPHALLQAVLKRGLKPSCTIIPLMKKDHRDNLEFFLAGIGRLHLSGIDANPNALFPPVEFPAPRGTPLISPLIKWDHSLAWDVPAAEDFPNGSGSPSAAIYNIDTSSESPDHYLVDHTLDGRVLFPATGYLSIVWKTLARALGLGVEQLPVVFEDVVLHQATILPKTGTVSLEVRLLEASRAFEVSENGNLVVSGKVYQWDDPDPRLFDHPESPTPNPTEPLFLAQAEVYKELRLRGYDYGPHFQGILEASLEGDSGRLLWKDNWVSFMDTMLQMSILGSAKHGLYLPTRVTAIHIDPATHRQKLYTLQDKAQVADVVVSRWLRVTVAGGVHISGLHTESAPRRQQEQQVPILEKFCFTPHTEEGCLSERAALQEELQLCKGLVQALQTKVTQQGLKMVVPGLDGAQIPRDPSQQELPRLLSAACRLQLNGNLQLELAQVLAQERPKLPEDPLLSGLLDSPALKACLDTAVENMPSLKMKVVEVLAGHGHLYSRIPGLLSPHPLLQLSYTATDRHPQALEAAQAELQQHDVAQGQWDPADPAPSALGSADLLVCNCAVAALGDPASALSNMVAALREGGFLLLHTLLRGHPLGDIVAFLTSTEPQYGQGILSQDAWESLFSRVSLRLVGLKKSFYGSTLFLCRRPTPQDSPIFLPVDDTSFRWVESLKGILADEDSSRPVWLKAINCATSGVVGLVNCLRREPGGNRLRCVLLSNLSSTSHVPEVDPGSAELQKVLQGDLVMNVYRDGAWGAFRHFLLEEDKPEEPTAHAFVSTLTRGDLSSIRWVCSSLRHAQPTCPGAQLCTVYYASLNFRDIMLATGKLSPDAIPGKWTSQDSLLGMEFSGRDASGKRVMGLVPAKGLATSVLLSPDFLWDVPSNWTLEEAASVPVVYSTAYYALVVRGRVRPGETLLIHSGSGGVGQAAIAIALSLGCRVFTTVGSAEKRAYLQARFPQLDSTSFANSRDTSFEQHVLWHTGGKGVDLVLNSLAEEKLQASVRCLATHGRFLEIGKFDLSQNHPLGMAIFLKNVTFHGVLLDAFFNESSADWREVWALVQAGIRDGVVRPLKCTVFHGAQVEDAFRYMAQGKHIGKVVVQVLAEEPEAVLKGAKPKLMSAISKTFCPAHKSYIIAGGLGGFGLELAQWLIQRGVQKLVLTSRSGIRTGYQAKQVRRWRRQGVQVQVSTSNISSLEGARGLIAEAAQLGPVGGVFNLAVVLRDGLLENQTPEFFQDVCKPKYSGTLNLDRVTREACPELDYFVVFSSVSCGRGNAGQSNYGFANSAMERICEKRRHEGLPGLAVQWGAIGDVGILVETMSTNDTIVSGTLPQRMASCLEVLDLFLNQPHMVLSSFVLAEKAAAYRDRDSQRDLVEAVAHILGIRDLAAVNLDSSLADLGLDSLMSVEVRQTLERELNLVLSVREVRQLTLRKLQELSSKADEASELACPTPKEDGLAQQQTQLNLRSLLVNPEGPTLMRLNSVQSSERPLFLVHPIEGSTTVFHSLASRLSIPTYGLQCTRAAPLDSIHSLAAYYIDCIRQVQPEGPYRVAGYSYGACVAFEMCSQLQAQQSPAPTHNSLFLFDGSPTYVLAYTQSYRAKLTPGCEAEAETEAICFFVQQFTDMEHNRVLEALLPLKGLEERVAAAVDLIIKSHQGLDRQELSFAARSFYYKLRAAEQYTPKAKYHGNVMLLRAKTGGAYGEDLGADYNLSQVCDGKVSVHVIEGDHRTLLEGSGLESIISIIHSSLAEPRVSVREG

As to `c1cc[n+]2c(c1)-c1cccc[n+]1CC2`, the call in assay [1], in [2], in [3], in assay [4], in assay [5] and in assay [6] was inactive. For the same compound, the compound was called inactive in [7], in assay [8], in assay [9], in assay [10], in assay [11] and in assay [12]. The result in assay [13], in assay [14], in assay [15], in [16] and in [17] was inactive. For the same compound, in [18], the AC50 was 22.4 µM (active).

Source of the values: PubChem BioAssay (EPA / NIEHS).
